# Screening results from PubChem BioAssay.
# HCMV inh – qHTS Assay for inhibitors of the human cytomegalovirus (HCMV); HFF cells, HCMV-luciferase reporter, 72 h; stronger effect = lower value; activity change, negative = inhibition, % at 57.5 µM; hit rate 4.5% among 410,000; in the data active means activity change below about -60%; inconclusive means no clear call, values can overlap the other calls; inactive means above about -39%
#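 Luciferase read-out from HCMV-luciferase-infected HFFs (MOI 1 PFU/cell) 72 h post infection at 37C; compounds added after 16 h cell attachment; activity normalized between buffer-only basal and Salinomycin (10uM) inhibitor controls.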
# VACV mCherry inh – qHTS for Stage-Specific Inhibitors of Vaccinia Orthopoxvirus: mCherry Reporter Primary qHTS. Vaccinia virus mCherry reporter infection, fluorescence. Potency, µM (highest dose often 36.5 µM), most hits filed as inhibitors. hit rate 0.63% among 310,000. AID 720579, 2013; calls by dose curve; tested in A549 cells; further: nearly all actives have a fitted effect of over 35% in size
# Vaccinia Venus – qHTS for Stage-Specific Inhibitors of Vaccinia Orthopoxvirus: Venus Reporter Primary qHTS | Vaccinia virus Venus reporter expression, fluorescence | Potency, µM (series often up to 36.5 µM), most hits filed as inhibitors | hit rate 0.46% among 330,000 | AID 720580, 2013; calls by dose curve; tested in A549 cells; further: nearly all actives have a fitted effect of over 30% in size
# FMDV inh – High Throughput Screening for Foot and Mouth Disease Virus Antivirals; FMDV antiviral cell-based qHTS; Potency, µM (series often up to 57.9 µM), hits mostly inhibitors; hit rate 1.2% among 410,000; calls by dose curve; tested in HEK293T cells; further: read-out not given here; nearly all actives have a fitted effect of over 45% in size
# FBPA Giardia inh – qHTS Assay for Inhibitors of Fructose-1,6-bisphosphate Aldolase from Giardia Lamblia; hit rate 0.71% among 290,000; purified Giardia FBPA; AID 2451, 2010; Potency, µM (highest dose often 59.6 µM), usual class: inhibitors; A8B2U2; further: nearly all actives have a fitted effect of over 55% in size
# Target sequence (A8B2U2 whole entry, looked up): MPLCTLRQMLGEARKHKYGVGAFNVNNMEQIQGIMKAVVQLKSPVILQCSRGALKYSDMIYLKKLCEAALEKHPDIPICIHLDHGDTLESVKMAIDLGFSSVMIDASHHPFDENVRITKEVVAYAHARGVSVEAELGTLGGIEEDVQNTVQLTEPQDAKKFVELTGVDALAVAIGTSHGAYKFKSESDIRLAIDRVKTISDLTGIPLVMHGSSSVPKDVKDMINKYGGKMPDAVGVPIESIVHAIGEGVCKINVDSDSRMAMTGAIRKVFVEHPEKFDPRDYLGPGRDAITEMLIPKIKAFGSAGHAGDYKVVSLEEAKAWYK
#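 40 nM FBPA preincubated 10 min at RT with compound (up to 57.5 uM final), then substrate plus GAPDH/TPI/NAD/arsenate coupling and diaphorase/resazurin added. Fluorescence read after 20 min at RT, 525/598 nm.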
# HCV inhibitor – qHTS Assay for Inhibitors of Hepatitis C Virus (HCV); AID 651820, 2012; Huh7.5.1 HCVcc-Cre infection, luciferase reporter, 44 h; Potency, µM (highest dose often 41.8 µM), hits mostly inhibitors; hit rate 3.4% among 340,000
#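 Cells seeded at 1,000/well and cultured 4 h, then compounds added followed by HCVcc-Cre virus (~0.5 moi). After 44 h further culture, luciferase substrate was added, plates held 15 min at room temperature, and luminescence read for 15 sec.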
# Numbers stand for hits; i = inactive; ? = inconclusive; nt = not tested or not shown; ! = repeats disagree; [ ] = another dose, or the depositor's remark. An excerpt weighted towards active compounds, which were near 7.5% of everything screened. Unless noted, the call rests on the fitted dose curve; in most records, active means well fitted curve in the direction sought with a large enough effect; inconclusive means small, poorly fitted or top-dose-only effect, or another doubt; inactive means no such curve, though single readings can be large; an effect the other way counts as inactive or inconclusive.
SMILES,HCMV inh,VACV mCherry inh,Vaccinia Venus,FMDV inh,FBPA Giardia inh,HCV inhibitor
COc1cc(OC)c(OC)cc1/C=C/C(=O)c1ccc(NS(=O)(=O)c2ccc(C)cc2)cc1,-78,?,i,i,i,?
O=C1Nc2ccccc2/C1=C\C(=O)c1ccccc1,i,nt,nt,32µM,i,i
CC1=C(C(=O)OCC(C)C)C(c2ccsc2)C2=C(CCCC2=O)N1 (stereo not given),-78,i,i,i,i,i
COc1ccc(-c2nc3ccccc3n2Cc2ccc(C(C)C)cc2)cc1,-73,i,i,i,nt,nt
Cc1cc(N2CCN(C(=O)c3ccco3)CC2)n2nc(C)c(-c3ccc(Cl)cc3)c2n1,nt,nt,nt,nt,i,nt
Clc1cccc(-c2cc3nc4c(c(NCc5ccco5)n3n2)CCCC4)c1,i,i,?,nt,i,10µM
CCc1nn(CC(=O)NCCc2ccc(Cl)cc2)c(=O)c2cc3c(OC)cccc3n12,i,i,i,i,nt,nt
CC1(C)CN=c2s/c(=C\c3ccc(Cl)cc3)c(=O)n2C1,?,10µM,?,i,?,?
Cc1cc(=O)n(CC(=O)O)c2ccccc12,i,nt,nt,i,i,i
CCOC(=O)C1=C(Cc2ccc(C)cc2)C(=O)c2ccccc2C1=O,i,nt,nt,nt,3.97µM,nt
Cc1ccc(-c2c(CN3CCN(c4cc(C)ccc4C)CC3)csc2C)cc1,i,i,i,i,nt,nt
COc1ccc(S(=O)(=O)Nc2ccc3c(c2)C(=O)N([C@H](C)CO)C[C@H](C)[C@@H](CN(C)S(C)(=O)=O)O3)cc1,i,?,?,i,nt,i
CCOc1ccc(CNC(=O)Cn2c(=O)c3cccn3c3cccnc32)cc1,i,i,i,i,nt,nt
CCCn1nc(C(=O)Nc2ccc3nc(N4CCOCC4)sc3c2)ccc1=O,-76,?,i,13µM,nt,?
COc1cc(C(=O)N/N=C/C23CC[C@@H](O)CC2(O)CC[C@@H]2[C@@H]3CCC3(C)C(C4=CC(=O)OC4)CCC23O)ccc1O (stereo not given in full),i,10µM,?,i,i,i
CS(=O)(=O)N(CC(=O)N1CCc2ccccc2C1)c1ccccc1Br,i,nt,nt,i,i,i
COc1cc(CN2CCN(S(=O)(=O)c3ccc(F)cc3)CC2)cc(OC)c1OC,i,i,i,i,?,i
CC(CCc1ccco1)NC(=O)c1cc2c(-c3ccccc3F)nn(C)c2s1 (stereo not given),i,i,i,?,i,18µM
COc1ccc(C(=O)Nc2ccc3nc(N4CCOCC4)sc3c2)cc1OC,i,nt,nt,i,nt,?
COc1ccccc1Cn1c(=O)c2ccccc2n2c(SCc3csc(C)n3)nnc12,i,i,i,nt,i,i
O=[N+]([O-])c1cccc(S(=O)(=O)Nc2ccc(Cc3ccncc3)cc2)c1,i,nt,nt,i,i,?
C=CCNC(=O)c1cc2c(=O)n3ccccc3nc2s1,i,nt,nt,i,i,i
CCOC(=O)C1=C(Cc2ccc(OC)cc2)C(=O)c2ccccc2C1=O,nt,i,i,?,1.41µM,?
CC(=O)OC[C@]12CCC(C)=C[C@H]1O[C@@H]1[C@H](O)[C@@H](OC(C)=O)[C@@]2(C)[C@]12CO2,-77,?,3.2µM,?,i,?
Cc1ccc(C2=N/C(=C/c3cccs3)C(=O)N2Nc2ccccc2)cc1,i,i,i,i,i,11.2µM
SMILES,HCMV inh,VACV mCherry inh,Vaccinia Venus,FMDV inh,FBPA Giardia inh,HCV inhibitor
Cc1ccc(CNC(=O)CCSCc2ccc(C)cc2)cc1,i,i,i,i,i,i
Fc1cccc(-c2cc3nc(-c4ccccc4)cc(N4CCC5(CC4)OCCO5)n3n2)c1,i,nt,i,i,i,i
CN(CCO)C(=O)c1cn(C2CCN(Cc3c(F)cccc3Cl)CC2)nn1,nt,i,i,i,nt,nt
CCOCc1c(C(=O)Nc2ccccc2N2CCN(C)CC2)oc2ccccc12,i,i,i,i,nt,11µM
CCOC(=O)C1CCN(C(=O)Cn2c(=O)c3cccn3c3cccnc32)CC1,i,nt,nt,i,i,11.2µM
CCc1ccc(NC(=O)c2nnn(Cc3cccc(C(F)(F)F)c3)c2N)cc1,i,i,i,i,nt,nt
CCOCc1c(C(=O)Nc2cc(OCC)c(N3CCOCC3)cc2OCC)oc2ccccc12,i,i,i,?,i,i
COc1cccc(C(=O)/C=C/Nc2ccc(S(=O)(=O)Nc3ccc(C(C)=O)cc3)cc2)c1,i,?,?,i,i,i
COc1ccc(C)cc1N1C(=N)/C(=C2/Nc3ccccc3S2)C(c2ccccc2)C1=O (stereo not given),i,i,i,25µM,i,i
CC1(C)CC(=O)c2cc(C(=O)Nc3ccccc3)c(=O)[nH]c2C1,nt,i,i,nt,nt,nt
O=C(/C=C/c1cccc([N+](=O)[O-])c1)c1cccs1,-90,i,i,i,i,?
CCOC(=O)C1=C(CSc2nc3c(cc2C#N)CN(C)CC3)OC(N)=C(C#N)C1c1ccc(F)cc1 (stereo not given),i,nt,i,i,?,10µM
CCOC(=O)C1=C(O)c2ccccc2C(=O)/C1=C\c1ccc(CC)cc1,nt,nt,nt,?,7.94µM,?
CCCCN1CCC(n2c(=O)[nH]c3ccccc32)CC1,nt,nt,nt,nt,i,nt
CNc1nc(-c2ccc3c(c2)CCN3C(=O)c2ccc(F)cc2)cs1,i,nt,nt,i,i,?
COc1ccccc1Cn1c(=O)c2ccccc2n2c(Sc3ncnc4sccc34)nnc12,?,nt,nt,?,i,10µM
COC12C(COC(N)=O)C3=C(C(=O)C(C)=C(N)C3=O)N1CC1C2N1C (stereo not given),-105,?,?,i,?,?
O=[N+]([O-])c1cc(Cl)cc(C2=NCCN2)c1,i,nt,nt,i,i,8.9µM
O=C(N/N=C/c1ccccc1)c1sccc1OCc1ccc(F)cc1,-62,nt,i,i,i,?
CC(=O)[C@H]1CC[C@@H]2[C@H]3CC=C4C[C@@H](O)CC[C@]4(C)[C@H]3CC[C@]12C,nt,nt,nt,nt,i,nt
Cc1ccc(OCc2nc(-c3ccc(C(=O)NCCc4ccc(Cl)cc4)cc3)oc2C)cc1,i,i,i,i,nt,nt
CC(C)=CCCC(C)CN1CCC(N2CCC(C(=O)N3CCCC3)CC2)CC1 (stereo not given),?,nt,nt,?,i,2.5µM
CCC(COC(C)=O)Nc1nc2c([nH]1)c(=O)n(C)c(=O)n2C (stereo not given),i,i,i,i,i,i
COc1ccc2c3c([nH]c2c1)[C@@H](CO)N(C(=O)CC1CC1)CC31CCN(Cc2ccncc2)CC1,-73.7,nt,nt,nt,nt,nt
